S2 tox: cell viability loss in ATXN counter-screen; Potency, µM (top dose mostly 56.7 µM), most hits filed as cytotoxic; S2 cells (HEK-293 line with an ATXN2-luciferase reporter) viability, CellTiter-Fluor protease fluorescence, 24 h; 400,000 compounds, 0.49% hits; further: nearly all actives have a fitted effect of over 40% in size
ATXN2 expr inh: ATXN2 expression inhibition; AID 1745845; HEK-293 ATXN2-luciferase reporter, luminescence, 24 h; Potency, µM (doses to about 57 µM), usual class: inhibitors; 360,000 compounds, 0.72% hits; further: nearly all actives have a fitted effect of over 55% in size
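qHTS (up to 57 uM final) was run with 24 h compound exposure of reporter cells at 37 °C. Each well was multiplexed: SteadyGlo luminescence measured ATXN2-luciferase expression after a fluorogenic Gly-Phe-AFC viability readout (25 uM final).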
TGFb SMAD3 inh: TGF-b pathway inhibition. HepG2 CAGA-GFP TGF-b/SMAD3 reporter, GFP fluorescence, 18 h; TGF-beta stimulated, 500 pg/mL final. Potency, µM (titrated, usually from 46.1 µM), hits mostly inhibitors. 410,000 compounds, 1.2% hits. AID 588855; further: nearly all actives have a fitted effect of over 65% in size
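HEPG2 CAGA-GFP cells (1000/well, DMEM with 1% FBS) were pre-incubated 2 h at 37 degrees C, given compound by pin tool, then stimulated with TGF-beta at 500 pg/mL final for 18 h before per-cell GFP fluorescence imaging.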
KB-3-1 cytotox: KB-3-1 parental cell cytotoxicity | KB-3-1 viability, CellTiter-Glo ATP luminescence, 72 h | 400,000 compounds, 1.4% hits | AID 1347075 | Potency, µM (series often up to 46.1 µM), most hits filed as cytotoxic; further: nearly all actives have a fitted effect of over 60% in size
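KB-3-1 parental drug-naive adenocarcinoma cells in DMEM/10% FBS, incubated 72 h at 37 C with pin-transferred compounds across a concentration series. Viability by CellTiter-Glo luminescence; concentration-response curves fitted after normalization.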
HepG2 tox: kills HepG2 cells in TGF-b inhibitor counter-screen | HepG2 CAGA-GFP viability, ATP luminescence, 18 h | Potency, µM (doses to about 46.1 µM), hits mostly cytotoxic | 410,000 compounds, 0.76% hits
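CellTiter-Glo luminescence gave cytotoxicity after 18 hours at 37 degrees C. The cells were HepG2 CAGA-GFP in 1% FBS DMEM, stimulated with 500 pg/mL TGF-beta after compound addition. %Activity was normalised to no-cell wells (complete cell-killing) and DMSO (no toxicity), and curves were fitted and classified.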
KB-V1 MDR tox: KB-V1 MDR subline cytotoxicity; KB-V1 MDR cells viability, CellTiter-Glo, 72 h; Potency, µM (top dose mostly 46.1 µM), actives largely listed as cytotoxic; 400,000 compounds, 3.4% hits; AID 1347076; further: nearly all actives have a fitted effect of over 60% in size
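Potencies derive from concentration-effect curves fitted to normalized luminescence (CellTiter-Glo) of KB-V1 cells treated for 72 h at 37 degrees C in phenol-red-free DMEM containing 10% FBS.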
Hits are given with their value; – = inactive; ? = inconclusive; · = not tested or not shown. A selection: hits, their analogues and other compounds. The true share with any hit is near 5.9%. The call rests on the fitted dose curve; in most records, active means well fitted curve in the direction sought with a large enough effect; inconclusive means small, poorly fitted or top-dose-only effect, or another doubt; inactive means no such curve, though single readings can be large; an effect the other way counts as inactive or inconclusive.

SMILES | S2 tox | ATXN2 expr inh | TGFb SMAD3 inh | KB-3-1 cytotox | HepG2 tox | KB-V1 MDR tox
CCN(CC)CCOC(=O)C1(c2ccccc2)CCCC1 | – | – | – | – | – | –
CCCOc1ccc2c3c(c(=O)oc2c1OCCC)CCCC3 | – | – | – | – | – | –
CCOC(=O)c1c(C)oc2nc(C)nc(NCCCN3CCN(c4cccc(C)c4)C(C)C3)c12 (stereo not given) | – | – | – | – | – | –
Cc1n[nH]c(C)c1S(=O)(=O)N(CC(=O)NCc1ccccc1Cl)c1ccc(C(C)C)cc1 | 32µM | ? | ? | – | – | –
Cc1c(C(=O)NCCN2CCC(c3ccccc3)CC2)cnn1-c1nccc(-c2cccs2)n1 | 28µM | · | · | · | · | ·
CCC(C)NC(=O)Cn1c(=O)n(CC2CCC(C(=O)NC)CC2)c(=O)c2sccc21 (stereo not given) | – | – | – | – | – | ?
CC(c1ccccc1)c1nnc(NC(=O)Nc2ccccc2F)s1 (stereo not given) | – | – | – | – | – | –
Cc1cc(=O)[nH]c2ccc(Cc3ccccc3)cc12 | – | – | – | ? | – | 9.2µM
Cc1csc(C(C#N)C(=O)c2cc3ccccc3o2)n1 (stereo not given) | ? | – | – | ? | – | 21µM
COc1cccc(CNc2ncc(C(=O)Nc3cc(OC)c(OC)c(OC)c3)c(C)n2)c1 | – | – | – | 8.2µM | – | –
Cc1cc(NC(=O)CCN2C(=O)c3ccccc3C2=O)no1 | – | – | – | – | – | –
COC(=O)C1=CN(c2ccc(OC)cc2OC)C(N)=C(C#N)C1c1ccccc1F (stereo not given) | · | · | · | 1.46µM | · | ?
COc1ccc(-c2nnc(-c3cccs3)o2)cc1OC | – | – | – | – | – | 6.5µM
CCc1ccc(S(=O)(=O)c2nnn3c2nc(Nc2ccc(C)c(Cl)c2)c2sccc23)cc1 | · | · | – | – | – | –
CC(=O)c1cccc(Nc2nc(-c3ccccc3)nc3ccccc23)c1 | · | – | – | – | – | –
CCc1nc2cc(C(=O)N3CCC[C@H]3CO)cc(NC(=O)c3ccccc3OC)c2n1C | – | · | · | · | · | ·
O=C(c1ccc([N+](=O)[O-])o1)N(Cc1nnc(-c2ccccc2Cl)o1)C1CC1 | – | – | – | ? | – | –
CC1Cn2c(C(=O)NCc3ccccc3Cl)cc3cccc(c32)S1 (stereo not given) | · | · | – | – | – | –
CCOc1ccc(/C=N/OCC(=O)NC(c2ccccc2)c2ccccc2)cc1 | – | – | 22.4µM | ? | – | ?
NS(=O)(=O)c1ccc(NC2=CC(=O)C(=O)c3ccccc32)cc1 | – | ? | 8.9µM | ? | – | –
COc1ccccc1Nc1nn2c(=O)c3ccc(C(=O)NCCC4=CCCCC4)cc3nc2s1 | · | 3.16µM | 5.01µM | ? | 5.01µM | ?
CC1N=C2c3ccccc3N=C(SCC(=O)NCCc3ccc(Cl)cc3)N2C1=O (stereo not given) | ? | – | – | – | – | –
CCC1=Nc2cc(C(=O)NCc3ccco3)ccc2Sc2ccc(Cl)cc21 | ? | – | ? | 1.5µM | – | 1.5µM
CN(C)C1(CNC(=O)COc2ccc(C(C)(C)C)cc2)CCCCC1 | – | – | – | – | – | –
CCc1ccc2nc(SCC(=O)Nc3ccccc3N3CCOCC3)c(C#N)cc2c1 | – | – | ? | 5.2µM | – | 5.8µM
SMILES | S2 tox | ATXN2 expr inh | TGFb SMAD3 inh | KB-3-1 cytotox | HepG2 tox | KB-V1 MDR tox
COc1ccc(-c2nc(NC(=O)c3c(C)noc3C)sc2C)cc1 | – | – | – | – | – | ?
Cc1ccc(OCCNc2ccc(S(=O)(=O)N3CCCC3)cn2)cc1 | – | – | – | – | – | ?
COc1cccc(/C=N/NC(=O)c2ccc([N+](=O)[O-])cc2Cl)c1O | – | ? | ? | – | – | 9.2µM
CCn1cc(C(=O)NCc2ccco2)c(=O)c2cc(S(=O)(=O)N3CCC(C)CC3)ccc21 | – | – | ? | ? | – | 5.8µM
C1=CCOCc2cc(ccc2OCCN2CCCC2)Nc2nccc(n2)-c2cccc(c2)OCC1 | · | 15µM | · | · | · | ·
CC(=O)Nc1ccc(S(=O)(=O)N2c3ccc(F)cc3CCC2C)cc1 (stereo not given) | ? | ? | ? | 9.2µM | – | –
CC(=O)OCC(=O)[C@@]12OC(C)(C)O[C@H]1C[C@H]1[C@@H]3C[C@H](F)C4=CC(=O)C=C[C@]4(C)[C@@]3(F)[C@@H](O)C[C@@]12C | · | – | · | · | · | ·
O=c1cnnc(N/N=C/c2ccccn2)[nH]1 | ? | 1.78µM | – | ? | – | –
CCc1cccc(NC(=O)CCS(=O)(=O)c2ccc3nc(C)sc3c2)c1 | · | · | – | – | – | –
CN(C)C(=O)CCc1ccc2c3c([nH]c2c1)[C@]1(CCC2CCCC2)[C@@H](C(=O)N2CCOCC2)C[C@H](CC(=O)NCCCn2ccnc2)C(=O)N1CC3 | – | – | – | – | – | –
COc1ccc(/C=C/c2cc(-c3ccc(C)cc3)o[n+]2C)cc1 | ? | ? | 10µM | ? | – | –
Cc1ccc(S(=O)(=O)CCC(=O)NCCc2ccccc2)cc1 | – | · | – | – | – | –
CSc1nccc(-c2cc(Cl)c3c(c2)CC(CNC(=O)c2ccc(C)nc2)O3)n1 (stereo not given) | – | · | · | · | · | ·
COc1ccc(N2CCN(C(=O)c3ccc(CS(=O)c4cccc(C)c4)o3)CC2)cc1 (stereo not given) | – | – | – | ? | – | –
COc1ccc(OC)c(C2C(C#N)=C(N)Oc3c2c(C)nn3-c2cccc(Cl)c2)c1 (stereo not given) | – | – | ? | 23µM | – | –
Cc1ccc(S(=O)(=O)N2CCCC2c2nc3ccccc3s2)cc1 (stereo not given) | – | – | – | – | – | 21µM
CCOc1ccc(OCC)c(NS(=O)(=O)c2c(C(=O)N3CCC(C)CC3)c(C)n(C)c2C)c1 | · | · | ? | · | – | ·
NC(=S)N/N=C/c1ccc(-c2ccc(Cl)c(Cl)c2)o1 | – | – | ? | – | – | –
CCN(CC)c1ccc(/C=N/NS(=O)(=O)c2ccc(C)c([N+](=O)[O-])c2)cc1 | – | – | – | – | – | –
O=C1[C@@H]2[C@H]3CC[C@H](C3)[C@@H]2C(=O)N1CCCCN1CCN(c2ncccn2)CC1 | – | – | · | · | · | ·
CCOC(=O)c1[nH]c(C)c(C(=O)Nc2cc(OC)ccc2OC)c1C | – | – | – | 1.26µM | – | 0.501µM
CC12CCC=CC1C(c1ccc(Br)cc1F)N(Cc1ccccc1)C2=O (stereo not given) | · | · | ? | · | – | ·
COc1ccc(CN2CCCC(n3cc(C(=O)N4CCCCC4)nn3)C2)c(OC)c1C (stereo not given) | – | · | · | · | · | ·
CN1C(CSCC(F)(F)F)Nc2cc(Cl)c(S(N)(=O)=O)cc2S1(=O)=O (stereo not given) | – | – | · | · | · | ·
COc1ccc(C(C)NC(=O)c2ccc(Cl)cc2)cc1OC (stereo not given) | – | – | – | – | – | 21µM
CC(C)CCn1c(=O)[nH]c2ccccc21 | – | – | – | – | – | –
COC(=O)C1CCN(Cc2ccc3c(c2)CN(C(=O)c2cc(C4CC4)on2)CCO3)CC1 | – | · | · | · | · | ·

High-throughput results deposited in PubChem by National Center for Advancing Translational Sciences (NCATS).
